# Sampled rows, rich in hits. Any-hit rate of the full collection: about 13%.
# G9a inh: qHTS Assay for Inhibitors of Histone Lysine Methyltransferase G9a; G9a H3K9 monomethylation, AlphaScreen, 2 h; Potency, µM (series often up to 102 µM), inactives show top-dose activity, negative = inhibition, most hits filed as inhibitors; hit rate 8.8% among 350,000; note: potency is the fitted concentration of half-maximal effect; % is set by controls: 0 for no effect and ±100 for the full control effect; nearly all actives have a fitted effect of over 75% in size
# Target sequence (Q96KQ7 913-1193 limits assumed): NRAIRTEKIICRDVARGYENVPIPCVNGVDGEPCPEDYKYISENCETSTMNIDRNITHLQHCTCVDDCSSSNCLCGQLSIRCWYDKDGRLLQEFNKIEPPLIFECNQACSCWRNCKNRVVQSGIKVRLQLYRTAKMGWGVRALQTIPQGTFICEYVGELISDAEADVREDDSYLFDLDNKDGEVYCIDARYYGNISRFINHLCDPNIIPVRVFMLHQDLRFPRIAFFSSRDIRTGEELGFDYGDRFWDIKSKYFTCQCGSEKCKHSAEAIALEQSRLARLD
#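 Compounds were preincubated with 20 nM G9a for 15 min, after which biotinylated H3K9 peptide (500 nM) and SAM (20 uM) started a 2 h room-temperature reaction. Monomethylated product was quantified by antibody-based AlphaScreen chemiluminescence.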
# miR-21 reporter: qHTS Assay for Modulators of miRNAs and/orActivators of miR-21. HeLa miR-21 FLuc reporter, luciferase, 48 h. Potency, µM (top dose mostly 38.3 µM), for the others: top-dose activity change, positive = activation, usual class: activators. 340,000 tested, under 10 active;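 note: % of control where 0% means no effect; miR-21 action dims this reporter so a rising signal means less miR-21 action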
#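 Using DMEM plus 10% FBS, HeLa miR-21-FLuc cells are incubated with test compounds (final up to about 40uM) for 48 hours; firefly luciferase signal is then imaged following reagent-mediated lysis.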
# Sfp PPTase inh: qHTS Assay for Inhibitors of Bacillus subtilis Sfp phosphopantetheinyl transferase (PPTase) | 4'-phosphopantetheinyl transferase ffp (Bacillus subtilis), Q9F4F7 | Biochemical Sfp PPTase activity, qHTS | Potency, µM, inactives show largest response in the series, negative = inhibition, actives largely listed as inhibitors | hit rate 3.5% among 310,000 | AID 1490, 2009;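 note: the enzyme is Sfp with the accession as filed and its product quenches rhodamine fluorescence; potency is the fitted concentration of half-maximal effect; 0% = enzyme reaction without inhibitor and -100% = no enzyme wells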
#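 Fluorescence-quenching assay: 15 nM Sfp-PPTase preincubated 15 min at room temperature with compound, then 5 uM rhodamine-CoA and 12.5 uM BHQ-2-labelled YbbR peptide added. Fluorescence (ex 525/em 598 nm) read at start and after 30 min; difference gives rate.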
# ALDH1A1 block: qHTS Assay for Inhibitors of Aldehyde Dehydrogenase 1 (ALDH1A1); Potency, µM (series often up to 75.3 µM), for the others: at the highest dose activity, negative = inhibition, most hits filed as inhibitors; Purified ALDH1A1, NADH fluorescence, propionaldehyde substrate; AID 1030, 2008; hit rate 7.3% among 220,000; Aldehyde dehydrogenase 1A1 (Homo sapiens), P00352; active = well fitted inhibition curve with a large enough effect, not every such curve was filed as active; inconclusive = small, poorly fitted or top-dose-only effect, or another doubt; inactive = no such curve, though single readings can be large or run the other way;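 note: potency is the fitted concentration of half-maximal effect; plate controls were no enzyme wells and a reference inhibitor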
# Lamin A splicing: qHTS Assay for Modulators of Lamin A Splicing. HeLa LMNA splicing GFP/RFP minigene ratio, 48 h. Potency, µM (top dose mostly 46.1 µM), without a hit: top-dose ratio change, negative = inhibition, hits mostly inhibitors. hit rate 0.01% among 200,000. AID 1487, 2009; active = well fitted inhibition curve with a large enough effect in the signal ratio, with a control signal flat, not every such curve was filed as active; inconclusive = small, poorly fitted or top-dose-only effect, or effect the other way, or a change in a side signal; the % refers to the signal ratio; note: potency is the fitted concentration of half-maximal effect; % is set by controls: 0 for no effect and ±100 for the full control effect
#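 S3 HeLa stable clones carrying a lamin A-EGFP splicing minigene plus DsRed2 were seeded at 600 cells/well in Opti-MEM with 2% FBS, pin-dosed and incubated 48 h at 37°C. Acumen cytometry (488 nm) gave the GFP/RFP total-intensity ratio.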
# JMJD2E inh: qHTS Assay for Inhibitors of Human Jumonji Domain Containing 2E (JMJD2E); AID 2147, 2009; hit rate 1.6% among 230,000; Lysine-specific demethylase 4E (Homo sapiens), B2RXH2; Potency, µM (top dose mostly 57.1 µM), for inactives: at the highest dose activity change, negative = inhibition, actives largely listed as inhibitors; JMJD2E catalytic domain, FDH-coupled NADH fluorescence (FDH is formaldehyde dehydrogenase);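 note: potency is the fitted concentration of half-maximal effect; 0% = wells with enzyme and -100% = buffer wells without enzyme; nearly all actives have a fitted effect of over 50% in size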
# Target sequence (B2RXH2 1-337 limits assumed): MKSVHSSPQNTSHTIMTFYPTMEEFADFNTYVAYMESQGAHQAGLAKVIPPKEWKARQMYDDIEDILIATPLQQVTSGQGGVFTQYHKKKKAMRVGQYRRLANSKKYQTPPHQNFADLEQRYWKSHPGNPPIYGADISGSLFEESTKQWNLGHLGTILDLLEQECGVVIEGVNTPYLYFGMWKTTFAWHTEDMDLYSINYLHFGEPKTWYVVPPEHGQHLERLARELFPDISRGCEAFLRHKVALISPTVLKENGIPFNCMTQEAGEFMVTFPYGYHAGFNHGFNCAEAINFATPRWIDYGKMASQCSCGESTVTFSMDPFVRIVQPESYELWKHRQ
# Active calls of the source: *; ? = inconclusive; . = not tested or not shown; [ ] = another dose, or the depositor's remark. Unless noted, calls come from the whole dose curve; as a rule, active = well fitted curve in the direction sought with a large enough effect; inconclusive = small, poorly fitted or top-dose-only effect, or another doubt; inactive = no such curve, though single readings can be large; an effect the other way counts as inactive or inconclusive.
SMILES,G9a inh,miR-21 reporter,Sfp PPTase inh,ALDH1A1 block,Lamin A splicing,JMJD2E inh
O=C(c1cc(C(F)(F)F)cc(C(F)(F)F)c1)N1CCC2(CCCN(Cc3ccccc3)C2)CC1,1%[12.7 µM],.,12%,4%,.,.
CSc1nc(N(CCO)CCO)c2sc3nc(-c4ccco4)c4c(c3c2n1)CCC4,13µM*,-10%,18µM*,?,19%,7%
Cc1cccc(C)c1OCc1nc2ccccc2c(=O)n1/N=C/c1c[nH]c2ccccc12,-10%,17%,37%,-8%,?,?
CC(=O)N1CCN(CC(O)COc2ccc(OCc3ccccc3)cc2)CC1 (stereo unspecified),5%[59 µM],1%,1%,11%,-3%,2%
O=C(NCC(c1ccccc1)c1ccccc1)c1nn(-c2ccccc2F)nc1CO,25%[59 µM],26%,.,.,.,.
COc1ccccc1NC(=O)C(=O)NCC(c1ccc2c(c1)OCO2)N1CCOCC1 (stereo unspecified),7%[59 µM],-5%,.,.,-12%[46 µM],.
CCOC(=O)c1c(CSC(=N)N)n(-c2ccc(C)cc2)c2cc(Br)c(OC(C)=O)cc12,.,30%,45µM*,14%,?,-7%
COc1ccc2nc(Cl)c(/C=N/Nc3ccccn3)cc2c1,34%,-41%,16µM*,0%,.,-23%
CC1(C)CC(=O)C(CC(=O)Nc2ccc(S(N)(=O)=O)cc2)=C(O)C1,-20%[59 µM],-6%,-1%,?,-5%,-25%
N#Cc1c(-c2ccccc2)cc(C2CC2)nc1N,11%[59 µM],-32%,8%,?,20%,?
CC(C)(C)OCC(O)CN1CCN(C(=O)c2ccccc2)CC1 (stereo unspecified),10µM*,0%,-19%,?,.,?
CN(CCCOc1ccccc1Br)Cc1ccccc1,23%,-8%,14%,-3%,?,6%
COc1cc(CN2CCCCCC2)cc(OC)c1,13%,0%,12%,.,.,.
COc1ccc2nc(SCC(=O)N3CC(=O)Nc4ccccc43)c(C#N)cc2c1,-24%,-2%,6%,-15%,?,-16%
O=C(C1CCCN(C2CC(=O)N(c3ccc(F)cc3)C2=O)C1)N1CCCC1 (stereo unspecified),45µM*,0%,3%,.,.,.
NS(=O)(=O)c1ccc(NC(=S)NC(=O)c2ccc(-c3ccccc3)cc2)cc1,?,-15%,-3%,2µM*,-15%,-1%
O=C(NCc1ccco1)c1ccc2c(c1)N(Cc1ccccc1)C(=O)c1ccccc1S2(=O)=O,-26%[59 µM],-2%,.,.,.,.
COc1cccc(C(=O)/C=C/c2ccc(SC)cc2)c1,85%,-7%,-6%,16µM*,?,-4%
CCNC(=O)/C(C#N)=C/c1c(N2CCN(c3ccc(OC)cc3)CC2)nc2c(C)cccn2c1=O,40µM*,-1%,-7%,.,.,.
Cc1[nH]n(-c2ccccc2)c(=O)c1C=Nc1ccc(S(=O)(=O)Nc2nccs2)cc1,?,-3%,15%,13µM*,.,0%
COc1cccc(/C=N/Nc2nc3ccccc3n3cnnc23)c1,27%[59 µM],-1%,18%,-5%,-13%,-3%
Cc1cc(OCCn2ccnc2)ccc1C(C)C,14µM*,-5%,-2%,5%,?,9%
O=C(O)/C=C/C(=O)NCc1ccccn1,45µM*,-1%,-17%,?,.,?
CC(C)(C)C(=O)NC1CC2CCCC(C1)N2C(=O)Nc1cccc(Cl)c1 (stereo unspecified),40%,-1%,-6%,.,.,.
CCOc1ccc(-c2nnc(SCC(=O)NCc3ccc(Cl)cc3)o2)cc1,-8%[59 µM],-18%,.,.,.,.
SMILES,G9a inh,miR-21 reporter,Sfp PPTase inh,ALDH1A1 block,Lamin A splicing,JMJD2E inh
NC(=O)C1CCN(Cc2nc3cc(C(F)(F)F)ccc3c(=O)[nH]2)CC1,14µM*,-4%,-19%,.,.,-3%
COC(=O)c1cc2oc3ccccc3c2n1Cc1c(F)cccc1Cl,13%[59 µM],-7%,.,.,.,.
CCc1nc(N2CCN(C(=O)CCl)CC2)c2c3c(sc2n1)CC(C)CC3 (stereo unspecified),79µM*,?,-25%,.,.,.
O=C(/C=C/c1ccco1)Nc1ccc(-c2nc3ccccc3[nH]2)cc1,40µM*,-39%,-21%,8%,0%,-9%
COc1ccc(CNC(=S)Nc2ccc(S(N)(=O)=O)cc2)cc1,-20%[12.7 µM],-2%,50µM*,28µM*,.,?
CC(=O)c1cccc(N2C(=O)CN(S(C)(=O)=O)CC2(C)C(=O)NC2CCCC2)c1 (stereo unspecified),1%[59 µM],0%,.,.,?,.
CN(C)S(=O)(=O)c1cccc(C(=O)Nc2ccccc2[N+](=O)[O-])c1,-11%[59 µM],-15%,-6%,?,?,5%
Cc1ccc(-n2c(-c3cn(C)nc3C)n[nH]c2=S)cc1,?,-2%,-13%,-6%,.,-3%
O=C(C[n+]1cc(Br)cc2ccccc21)c1ccc(Br)cc1,28µM*,-3%,-5%,.,.,.
COc1ccc(-c2cc(C(=O)Nc3ccc(S(=O)(=O)Nc4onc(C)c4C)cc3)c3ccccc3n2)cc1,50µM*,-7%,6%,-7%,.,?
O=C(CSc1ccsc1[N+](=O)[O-])NCCc1ccc(Cl)cc1,15%[59 µM],-3%,10%,17%,6%,-2%
CCc1nn2c(=O)c(S(=O)(=O)Nc3ccc(C)cc3C)c(C)nc2s1,?,6%,.,.,.,.
Cc1nn2c(C)c(C(=O)Nc3ccccc3)cnc2c1C#N,16µM*,-2%,14%,3%,-2%,1%
CCOc1ccc(C(C)=O)cc1CN1C(=O)NC2(CCCCCC2)C1=O,12%,-1%,-6%,.,.,.
COc1ccc(-n2c(=O)c3c4c(sc3n3c(SCCC(C)C)nnc23)COC(C(C)C)C4)cc1 (stereo unspecified),-5%[59 µM],1%,.,.,.,.
C=CCc1cccc(OC)c1OCCOCCn1ccnc1,?,-1%,-75%,20µM*,-6%,-1%
CC(C)[C@H](NC(=O)OC(C)(C)C)C(=O)N/N=C/c1cccc2nccnc12,4.5µM*,-7%,16%,?,2%,?
CN1C(=O)CC(N2CCC(C(N)=O)(N3CCCCC3)CC2)C1=O (stereo unspecified),0%[12.7 µM],1%,5%,8%,3%,0%
O=C1C(=Cc2cccn2-c2ccc(O)cc2)C(=O)c2ccccc21,.,-1%,-13%,-6%,2%,0%

# Compound activity as filed in PubChem BioAssay.
